{"source": "PubChem BioAssay (EPA / NIEHS)", "note": "Activity calls are given as the source filed them. Rule for the calls: active = hit-call score of the fitted dose curve at least 0.9, where 1 is the maximum; inactive = score below 0.9.", "data": [{"read-out": "Monokine induced gamma interferon (MIG), CXCL9 (gene 4283)", "assay": "BSK_hDFCGF_MIG: BioMAP Diversity Plus: hDFCGF Assay for Monokine induced gamma interferon (MIG) Biomarker Activity (AID 2283063)", "details": "primary human foreskin fibroblasts; actives raise or lower the signal", "description": "BSK_hDFCGF is a cell-based, multiplexed-readout assay that uses foreskin fibroblast, a human skin primary cell, with measurements taken at 24 hours after chemical dosing in a 96-well plate.BSK_hDFCGF_MIG is an assay component measured in the BSK_hDFCGF assay. It measures MIG antibody related to regulation of gene expression using ELISA technology.Data from the assay component BSK_hDFCGF_MIG was analyzed into 1 assay endpoint. This assay endpoint, BSK_hDFCGF_MIG, was analyzed with bidirectional fitting relative to DMSO as the negative control and baseline of activity. Using a type of binding reporter, gain or loss-of-signal activity can be used to understand changes in the signaling as they relate to the gene CXCL9. Furthermore, this assay endpoint can be referred to as a primary readout, because this assay has produced multiple assay endpoints where this one serves a signaling function. To generalize the intended target to other relatable targets, this assay endpoint is annotated to the cytokine intended target family, where the subfamily is chemotactic factor.\nThe levels of cell surface (or secreted, indicated by the prefix \"s\") biomarker endpoints were measured by ELISA. Overt cytotoxicity to cells in confluent adherent cultures (all systems other than the BT system) was assessed by measuring total protein levels using sulforhodamine B (SRB) staining in parallel cultures at the time of biomarker measurements, indicated as SRB endpoints. For proliferation assays for adherent cell types, individual cell types are cultured at sub-confluence and relative cell numbers quantified by SRB staining at time points optimized for each system (48 h: 3C and CASM3C systems; 72 h: BT and HDF3CGF systems; 96 h: SAg system). SRB was performed by staining cells with 0.1% SRB after fixation with 10% TCA and reading wells at 560 nm.Viability and proliferation of PBMC (T cells) was quantified by Alamar Blue reduction for the SAg and BT systems. For PBMC viability (referred to as PBMC Cytotoxicity within the assay endpoint names), cells were plated (75,000/well in a 96-well plate) and then chemical samples added for 1 h before addition of activators, SEB and TSST-1 (20 ng/mL final concentration each). Cells were incubated for 90 h. Then, Alamar Blue (20 uL/well) (Invitrogen, Cat DAL1100) was added for 6 h, and the plates were read with a fluorescence microplate reader at 546/580 nm (excitation/emission). For PBMC proliferation, cells were plated and activated as above but incubated for only 16 h prior to addition of Alamar Blue. Plates were read after 6 h.", "values": [{"smiles": "CC(C)N1C(=O)c2ccccc2NS1(=O)=O", "outcome": "inactive"}, {"smiles": "CCCCC(O)(Cn1cncn1)c1ccc(Cl)cc1Cl", "note": "(stereo not given)", "outcome": "inactive"}, {"smiles": "COP(=S)(OC)SCn1nnc2ccccc2c1=O", "outcome": "inactive"}, {"smiles": "Cn1c(-c2ccccc2)cc(-c2ccccc2)[n+]1C", "outcome": "inactive"}, {"smiles": "CC1(C)C(C=C(Cl)Cl)C1C(=O)OC(C#N)c1cccc(Oc2ccccc2)c1", "note": "(stereo not given)", "outcome": "inactive"}, {"smiles": "CCCC(=NOCC)C1=C(O)CC(CC(C)SCC)CC1=O", "note": "(stereo not given)", "outcome": "inactive"}, {"smiles": "Clc1nc(Cl)nc(Nc2ccccc2Cl)n1", "AC50": "29.1 µM (active)"}, {"smiles": "COCc1cnc(C2=NC(C)(C(C)C)C(=O)N2)c(C(=O)O)c1", "note": "(stereo not given)", "outcome": "inactive"}, {"smiles": "O=C(O)c1c(Cl)ccc2cc(Cl)cnc12", "outcome": "inactive"}, {"smiles": "N#CN=C1SCCN1Cc1ccc(Cl)nc1", "outcome": "inactive"}, {"smiles": "CCCCC(C#N)(Cn1cncn1)c1ccc(Cl)cc1", "note": "(stereo not given)", "outcome": "inactive"}, {"smiles": "CCSC(=O)N1CCCCCC1", "outcome": "inactive"}, {"smiles": "CCC(C)n1c(=O)[nH]c(C)c(Br)c1=O", "note": "(stereo not given)", "outcome": "inactive"}, {"smiles": "COC(=O)c1c(C(F)F)nc(C(F)(F)F)c(C2=NCCS2)c1CC(C)C", "outcome": "inactive"}, {"smiles": "CC(C)C1(C)N=C(c2ncccc2C(=O)O)NC1=O", "note": "(stereo not given)", "outcome": "inactive"}, {"smiles": "Nc1cnn(-c2ccccc2)c(=O)c1Cl", "outcome": "inactive"}, {"smiles": "Cc1cnc(C2=NC(C)(C(C)C)C(=O)N2)c(C(=O)O)c1", "note": "(stereo not given)", "outcome": "inactive"}, {"smiles": "COCC(C)N(C(=O)CCl)c1c(C)csc1C", "note": "(stereo not given)", "outcome": "inactive"}, {"smiles": "N#Cc1c[nH]cc1-c1cccc2c1OC(F)(F)O2", "outcome": "inactive"}, {"smiles": "COc1cc(Cl)c(OC)cc1Cl", "outcome": "inactive"}, {"smiles": "Clc1cccc(C(Cl)(Cl)Cl)n1", "outcome": "inactive"}, {"smiles": "CN/C(=N\\[N+](=O)[O-])NCc1cnc(Cl)s1", "outcome": "inactive"}, {"smiles": "CCOc1cc(C(C)(C)C)ccc1C1COC(c2c(F)cccc2F)=N1", "note": "(stereo not given)", "AC50": "29.4 µM (active)"}, {"smiles": "CC(C)=CC1C(C(=O)OCc2coc(Cc3ccccc3)c2)C1(C)C", "note": "(stereo not given)", "outcome": "inactive"}, {"smiles": "O=c1n(Cl)c(=O)n(Cl)c(=O)n1Cl", "outcome": "inactive"}, {"smiles": "CNC(=O)Oc1cccc2ccccc12", "outcome": "inactive"}, {"smiles": "Cc1c(COC(=O)[C@@H]2[C@H](/C=C(\\Cl)C(F)(F)F)C2(C)C)cccc1-c1ccccc1", "outcome": "inactive"}, {"smiles": "CCCCOCN(C(=O)CCl)c1c(CC)cccc1CC", "AC50": "33.3 µM (active)"}, {"smiles": "O=P(O)(O)CCCl", "outcome": "inactive"}, {"smiles": "CNC(=O)N(C)c1nnc(C(C)(C)C)s1", "outcome": "inactive"}, {"smiles": "CC(C)N1C(=O)N(c2ccccc2)CSC1=NC(C)(C)C", "AC50": "31.6 µM (active)"}, {"smiles": "CCN(CC)c1nc(C)cc(OP(=S)(OC)OC)n1", "outcome": "inactive"}, {"smiles": "CC(C)(C)C(=O)C(Oc1ccc(Cl)cc1)n1cncn1", "note": "(stereo not given)", "outcome": "inactive"}, {"smiles": "CCCN(CC)CC1COC2(CCC(C(C)(C)C)CC2)O1", "note": "(stereo not given)", "AC50": "0.602 µM (active)"}, {"smiles": "CCOP(=O)(OCC)Oc1nc(Cl)c(Cl)cc1Cl", "outcome": "inactive"}, {"smiles": "COC(=O)NS(=O)(=O)c1ccc(N)cc1", "outcome": "inactive"}, {"smiles": "COCC(=O)N(c1c(C)cccc1C)C(C)C(=O)OC", "note": "(stereo not given)", "outcome": "inactive"}, {"smiles": "CS(=O)(=O)c1ccc(C(=O)C2C(=O)CCCC2=O)c([N+](=O)[O-])c1", "outcome": "inactive"}, {"smiles": "COP(=O)(OC)O/C(C)=C/C(=O)N(C)C", "outcome": "inactive"}, {"smiles": "CCOP(=S)(OCC)Oc1nc(Cl)n(C(C)C)n1", "outcome": "inactive"}]}]}
